ELG1 DNA repair – ELG1-dependent DNA repair inhibition; HEK293T ELG1-luciferase reporter, luminescence, 16 h; DNA damage induced by 5-fluorouridine; Potency, µM (top dose mostly 46.1 µM), inactives show at the highest dose activity change, negative = inhibition, hits mostly inhibitors; hit rate 2.3% among 330,000; AID 504467; note: potency is the fitted concentration of half-maximal effect; nearly all actives have a fitted effect of over 55% in size
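Quantitative HTS, concentration-response format. 2,000 cells/well co-treated with 5-fluorouridine and compound, 16 hr in 5% CO2 at 37 °C; ONE-Glo luminescence read after 30 min.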
DT40 TDP1 no CPT – qHTS for Inhibitors of human tyrosyl-DNA phosphodiesterase 1 (TDP1): qHTS in cells in absence of CPT. hit rate 15% among 420,000. DT40 Tdp1-/- hTDP1 cells, no CPT, ATP luminescence, 48 h. Potency, µM (series often up to 46.2 µM), without a hit: top-dose activity change, negative = growth inhibition, most hits filed as inhibitors; note: potency is the fitted concentration of half-maximal effect; nearly all actives have a fitted effect of over 55% in size
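Cells were dispensed at 400 per well, compounds added by pin tool, plates incubated ≥48 hr at 37 °C, then CellTiter-Glo added for 30 min at room temperature before luminescence reading. Line: DT40 Tdp1-/- complemented with hTDP1; camptothecin omitted.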
Giardia killer – Giardia lamblia killing; hit rate 0.15% among 340,000; Giardia lamblia trophozoite viability; activity change, % at 7.66 µM, hits read low; AID 540267; in the data active = activity change below about -80%; inconclusive = between about -30% and that limit;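 note: parasites exposed to compound for two days anaerobically before the ATP read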
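Killing of trophozoites was scored by loss of ATP luminescence after a 48 hrs anaerobic exposure to compounds at 37 deg C, using 100 cells per well.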
TDP1 inh – inhibitors of human tyrosyl-DNA phosphodiesterase TDP1. Q9NUW8. recombinant TDP1, AlphaScreen DNA substrate cleavage. Potency, µM (series often up to 130 µM), without a hit: at the top dose activity change, negative = inhibition, most hits filed as inhibitors. hit rate 0.28% among 350,000. AID 485290; note: potency is the fitted concentration of half-maximal effect; nearly all actives have a fitted effect of over 40% in size
Target sequence (Q9NUW8 whole entry, looked up): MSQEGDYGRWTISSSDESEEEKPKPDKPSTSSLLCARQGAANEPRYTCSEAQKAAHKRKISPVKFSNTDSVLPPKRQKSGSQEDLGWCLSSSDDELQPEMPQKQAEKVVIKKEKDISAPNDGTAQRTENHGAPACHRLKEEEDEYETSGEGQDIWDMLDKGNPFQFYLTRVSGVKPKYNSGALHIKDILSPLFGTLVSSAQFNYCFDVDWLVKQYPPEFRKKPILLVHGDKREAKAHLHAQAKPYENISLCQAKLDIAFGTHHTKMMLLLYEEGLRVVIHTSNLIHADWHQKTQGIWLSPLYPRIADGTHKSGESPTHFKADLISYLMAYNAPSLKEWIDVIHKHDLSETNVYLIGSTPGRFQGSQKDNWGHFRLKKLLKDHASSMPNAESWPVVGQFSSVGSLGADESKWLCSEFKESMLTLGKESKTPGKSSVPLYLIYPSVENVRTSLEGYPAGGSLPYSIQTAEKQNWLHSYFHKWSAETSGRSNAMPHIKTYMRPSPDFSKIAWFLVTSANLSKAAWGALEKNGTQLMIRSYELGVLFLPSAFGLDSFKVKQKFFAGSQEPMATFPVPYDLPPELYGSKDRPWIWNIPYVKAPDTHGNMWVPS
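Tdp1 1 nM final; 15 min RT w/ cpd; substrate 15 nM, 5 min; beads 10 ug/ml, 10 min; AlphaScreen read. Neg ctrl: no enzyme.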
IL-1B inflam inh – inhibitors of inflammasome signaling (IL-1 beta secretion). AID 743279. hit rate 4.7% among 360,000. activity change, % at 57.5 µM. THP-1 LPS/ATP IL-1B secretion, AlphaLISA, 16 h; hits give low values; in the data active = activity change below about -50%; inconclusive = mostly about -30% to -49%
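THP-1 cells pretreated 1 hr with compounds (up to 57.5 uM final), then stimulated with LPS (250 ng/mL final) plus ATP (1.25 mM final); secreted IL-1B measured by AlphaLISA after 16 hr, decreased signal indicating inhibition.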
DT40 TDP1 CPT – DT40-hTDP1 cell growth loss with CPT; Potency, µM (doses to about 46.2 µM), for inactives: top-dose activity change, negative = growth inhibition, actives largely listed as inhibitors; chicken DT40 Tdp1-/-;hTDP1 cells + 20 nM CPT, ATP luminescence, 48 h; hit rate 12% among 420,000; note: potency is the fitted concentration of half-maximal effect; nearly all actives have a fitted effect of over 55% in size
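Chicken DT40 Tdp1-/- cells complemented with human TDP1, 400 cells/well, exposed to compounds plus 20 nM camptothecin for at least 48 h at 37 C; viability read as ATP content by CellTiter-Glo luminescence.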
* marks the source's active call; other numbers are inactive results; ? = inconclusive; / = no result given; ! = not confirmed by another sample; [ ] = dose if it differs, or a comment. The list is not random: actives were taken first. Their share in the collection is about 19%. Unless noted, calls come from the whole dose curve; as a rule, active = well fitted curve in the direction sought with a large enough effect; inconclusive = small, poorly fitted or top-dose-only effect, or another doubt; inactive = no such curve, though single readings can be large; an effect the other way counts as inactive or inconclusive. % is set by controls: 0 for no effect and ±100 for the full control effect.

SMILES	ELG1 DNA repair	DT40 TDP1 no CPT	Giardia killer	TDP1 inh	IL-1B inflam inh	DT40 TDP1 CPT
Cc1cccc(OCC(=O)Nc2c(C)ccc3nsnc23)c1C	/	?	/	5%	/	15µM*
O=C(Cn1sc2ccccc2c1=O)Nc1ccc(Br)cc1	/	2.3µM*	/	/	-98*	2.3µM*
Cc1nc(C)c(C(=O)OCC(=O)Nc2cccc(C)c2C)s1	13%	-23%	-24	-2%	32	?
CC(C)Cn1c(=O)c2ccccc2n2c(CCC(=O)Nc3ccc(F)c(F)c3)nnc12	/	?	/	-1%	/	?
CC1=C(C(=O)N2CCCCCC2)CC(CC(=O)NCCc2ccccn2)C(=O)N1Cc1ccc(C(C)(C)C)cc1 (centres undefined)	/	16µM*	/	/	?	18µM*
CCOCC(O)CNc1ccccc1 (centres undefined)	14%	-11%	11	7%	3	1%
O=C1CC(c2cccc([N+](=O)[O-])c2)c2c(ccc3ccccc23)N1 (centres undefined)	?	8.2µM*	-6	-2%	-21	13µM*
Cc1ccc(NCC(=O)N/N=C/c2cccc(Oc3ccccc3)c2)cc1	-6%	?	0	3%	-77*	?
CCCOc1ccc(/C=C2/C(=O)ON=C2C)cc1Cl	14%	?	-5	/	0	18µM*
Cc1ccc(N(Cc2ccccc2)C(=O)c2cccc(F)c2)cc1	1%	?	-4	4%	-61*	?
CNc1nc(OC)nc(N(C#N)CN2C(=O)c3ccccc3S2(=O)=O)n1	23%	16µM*	-2	0%	-82*	15µM*
COc1cccc(C(c2sc3nc(-c4ccco4)nn3c2O)N2CCN(c3ccccc3F)CC2)c1 (centres undefined)	/	-23%	/	10%	/	-24%
COCCCNC(=O)C(=O)NCC(c1ccc2c(c1)OCO2)N1CCOCC1 (centres undefined)	/	?	/	2%	/	8%
C=C1C(=O)OC2C=C(C)CCC=C(C)CCC12 (centres undefined)	/	/	/	16%	/	/
O=C(NCc1cc(C(F)(F)F)cc(C(F)(F)F)c1)C1CC(c2ccc(C(F)(F)F)cc2)=NO1 (centres undefined)	/	?	-17	/	?	?
COc1ccccc1C(=O)Nc1c(C(=O)N2CCN(c3ccccc3F)CC2)oc2ccccc12	/	16µM*	/	-1%	/	16µM*
Cc1ccc(-c2csc3ncnc(N4CCN(c5ccccc5O)CC4)c23)cc1	5.8µM*	15µM*	?	6%	-61*	?
CCN1CCN(Cc2nc3cc(NC(=O)c4cccc([N+](=O)[O-])c4)ccc3n2CC)CC1	/	-10%	/	5%	/	-11%
Cc1nn(C)c(C)c1NC(=O)c1cnn2c(C(F)F)cc(-c3ccccc3)nc12	4%	/	/	1%	/	/
CCCCC1=NN(C(=O)c2ccco2)C(O)(C(F)(F)F)C1 (centres undefined)	-4%	0.52µM*	22	-2%	42	0.52µM*
COc1ccccc1NC(=O)CN1C(=O)COc2ccc(S(=O)(=O)N3CCOCC3)cc21	3%	1%	-2	6%	-7	-19%
CCNC(=O)C1(C)CCCN(Cc2ccc(-c3ccccc3)o2)C1 (centres undefined)	/	23µM*	/	/	-25	23µM*
COc1cccc(C(c2nnnn2C(C)(C)C)N2CCN(C/C=C/c3ccccc3)CC2)c1OC (centres undefined)	/	16µM*	/	/	-9	?
CC[C@@]1([C@@H]2O[C@@H]([C@H]3O[C@@](O)(CO)[C@H](C)C[C@@H]3C)C[C@@H]2C)CC[C@H]([C@]2(C)CC[C@]3(C[C@H](O)[C@@H](C)[C@@H]([C@@H](C)[C@@H](OC)C(C)C(=O)O)O3)O2)O1 (some centres undefined)	/	/	/	6%	/	/
CCOc1ccccc1C(=O)Nc1nnc(C(C)C)s1	?	?	-16	4%	-16	?
SMILES	ELG1 DNA repair	DT40 TDP1 no CPT	Giardia killer	TDP1 inh	IL-1B inflam inh	DT40 TDP1 CPT
O=C(O)c1cc2ccc3cccc4ccc(c1)c2c34	13%	-14%	-21	/	5	-8%
O=C(NCCc1ccc(Cl)cc1)C1CCC(CNc2nc(=S)[nH]c3ccccc23)CC1 (centres undefined)	?	9.2µM*	-25	5%	-3	6.5µM*
O=C1/C(=C/c2ccccc2)CCC1C1CCCC1 (centres undefined)	?	7%	3	-3%	-11	3%
COc1ccc(N2CCN(S(=O)(=O)c3ccc4c(c3)C(C(C)C)C(=O)N4)CC2)cc1 (centres undefined)	/	8.2µM*	/	6%	/	18µM*
Cc1ccc(NC(=O)c2c(C)oc3ccc(O)c(CN4CCCCC4)c23)c(C)c1	/	16µM*	/	0%	/	12µM*
Cc1ccc(-c2noc(-c3cc(-c4ccc(F)cc4)n[nH]3)n2)cc1	/	?	/	-5%	/	-12%
COC(=O)C[C@@H]1C[C@H]2c3cc(NC(=O)CC4CC4)ccc3O[C@H]2[C@@H](CO)O1	/	-2%	/	/	20	1%
O=C(N/N=C/c1cccc(OC(=O)c2ccco2)c1)c1ccc(F)cc1	?	-11%	7	0%	-5	6%
COCc1cccc(-c2csc(C(C)(NC(C)=O)c3ccc(OC)cc3)n2)c1 (centres undefined)	/	?	/	/	-23	18µM*
CC(C)C1C(=O)N(Cc2cn(CCC3OCCO3)nn2)CCS(=O)(=O)N1Cc1ccc(-c2ccc(Cl)cc2)cc1 (centres undefined)	/	4.1µM*	/	/	?	3.3µM*
CCn1c(C(=O)N2CCCC(C(=O)N3CCN(c4cc(C)ccc4C)CC3)C2)cc2sccc21 (centres undefined)	/	13µM*	/	4%	/	?
C/C(Cn1nnc([N+](=O)[O-])n1)=N\NC(=O)c1ccc(O)cc1O	11%	?	-1	8%	4	?
CSCCC1NC(=O)N(CC(=O)Nc2c(Cl)cc(Cl)cc2Cl)C1=O (centres undefined)	0%	?	-5	4%	-5	16µM*
COc1ccc(CCC(=O)OCC(=O)Nc2ccc(OC)c(OC)c2)cc1OC	13%	-18%	48	7%[0.0935 µM]	30	5%
Cc1nc(-c2ccc(Cl)cc2)sc1CCNC(=O)Cc1ccc(F)cc1	/	15µM*	/	2%	/	16µM*
CN(Cc1ccccc1)Cc1nc2c(c(=O)n(C)c(=O)n2C)n1CCc1ccccc1	/	18µM*	-5	/	-10	13µM*
CSc1nc2ccc(NS(=O)(=O)c3ccc4c(c3)OCCO4)cc2s1	?	23µM*	12	2%	34	?
NC(=O)c1nn(-c2ccccc2)nc1NC(=O)Cn1nnc(-c2ccccc2)n1	-2%	-21%	0	0%	12	-16%

High-throughput results from PubChem.
